Hits are enriched below; roughly 9.2% of the tested compounds scored in any of these assays.
SMN2 splice enh: enhancers of SMN2 splice variant expression; HEK293 SMN2-luciferase splicing reporter, luminescence, 30-36 h; Potency, µM (highest dose often 46.1 µM), without a hit: at the highest dose activity change, positive = activation, actives largely listed as activators; 210,000 tested, 2.8% active; further: % of control where 0% means no effect; nearly all actives have a fitted effect of over 55% in size
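HEK293 cells carry an SMN2 […]–luciferase reporter in which exon 7 inclusion puts luciferase in frame. Cells were plated 10-12 h before compound addition, then incubated 30-36 h at 37C. ONE-Glo luminescence was read; sodium butyrate at 4.5 mM final served as control.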
NPC1 promoter act: activators of NPC1 promoter; Huh7 NPC1 promoter luciferase reporter, 24 h; Potency, µM (highest dose often 9.22 µM), for inactives: top-dose activation, usual class: activators; 320,000 tested, 2.4% active; AID 485313; further: % of control where 0% means no effect; nearly all actives have a fitted effect of over 60% in size
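In 1536-well qHTS, Huh7 cells harboring an NPC1 promoter–luciferase construct received compound for 24 h; activation was quantified by luminescence following luciferase reagent addition.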
ELG1 genotoxic: genotoxicity induction in ELG1-luciferase HEK293T cells. HEK293T ELG1-luciferase reporter, luminescence, 16 h. Potency, µM (series often up to 46 µM), for the others: top-dose activity change, positive = activation, usual class: activators. 330,000 tested, 1.3% active; further: % of control where 0% means no effect; nearly all actives have a fitted effect of over 60% in size
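Cells (2,000/well) expressing the ELG1-luciferase fusion are dosed by pin tool and kept 16 hr at 37 °C, 5% CO2. Signal comes from ONE-Glo luciferase reagent after 30 min at room temperature.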
Rab9 prom act: Rab9 promoter activation; AID 485297; Huh7 Rab9 promoter-luciferase reporter, luminescence, 24 h; 320,000 tested, 2.8% active; Potency, µM (doses to about 9.22 µM), for inactives: top-dose activation, negative = inhibition, usual class: activators; further: % of control where 0% means no effect; nearly all actives have a fitted effect of over 60% in size
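Stable Rab9-luc Huh7, 1500 cells/well, 2 h settle; cmpd in DMSO, 24 h, 37 °C/5% CO2; luciferase reagent 10 min RT; luminescence.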
ELG1 DNA repair: inhibitors of ELG1-dependent DNA repair in HEK293T cells | Potency, µM (titrated, usually from 46.1 µM), without a hit: at the highest dose activity change, negative = inhibition, most hits filed as inhibitors | AID 504467 | 330,000 tested, 2.3% active | HEK293T ELG1-luciferase reporter, luminescence, 16 h; DNA damage induced by 5-fluorouridine; further: on the % scale 0 is the no-effect control and ±100 the full control effect; nearly all actives have a fitted effect of over 55% in size
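In this reporter screen, reduction of luminescence relative to DMSO vehicle indicated activity. Compounds and 5-fluorouridine were added together to 2,000 cells per well, incubated for 16 hr at 37 °C, then developed with ONE-Glo.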
FLuc counter: inhibits or activates purified firefly luciferase, miR-21 counter-screen | P08659 | purified FLuc, Km substrates, luminescence inhibition | Potency, µM (titrated, usually from 57.5 µM), inactives show at the top dose activity change, negative = inhibition, usual class: inhibitors | 360,000 tested, 6.9% active | AID 588342;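 further: plate controls were vehicle for no effect and reference inhibitor for full effect; nearly all actives have a fitted effect of over 55% in size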
Target sequence (P08659 whole entry, looked up): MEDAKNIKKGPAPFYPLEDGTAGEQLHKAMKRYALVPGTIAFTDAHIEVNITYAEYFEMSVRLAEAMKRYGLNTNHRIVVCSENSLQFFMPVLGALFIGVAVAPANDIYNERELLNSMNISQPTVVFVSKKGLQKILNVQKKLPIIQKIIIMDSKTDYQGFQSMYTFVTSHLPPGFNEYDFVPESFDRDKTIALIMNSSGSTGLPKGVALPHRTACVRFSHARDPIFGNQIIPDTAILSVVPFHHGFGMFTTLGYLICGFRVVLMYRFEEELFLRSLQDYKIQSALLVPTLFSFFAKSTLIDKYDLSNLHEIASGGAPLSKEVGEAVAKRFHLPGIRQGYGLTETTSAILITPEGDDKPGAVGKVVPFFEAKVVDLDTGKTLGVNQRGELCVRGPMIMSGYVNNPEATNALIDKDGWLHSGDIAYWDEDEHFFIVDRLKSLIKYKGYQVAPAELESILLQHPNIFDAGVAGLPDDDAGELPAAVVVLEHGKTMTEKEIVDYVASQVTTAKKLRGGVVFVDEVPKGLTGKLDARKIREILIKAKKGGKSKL
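Purified P. pyralis luciferase, 10 nM final, with Km-level 10 uM D-luciferin and 10 uM ATP in 50 mM Tris acetate pH 7.5, 10 mM Mg acetate, 0.01% Tween-20, 0.05% BSA; 6-point qHTS titration about 60 µM downward; luminescence read.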
* marks the source's active call; other numbers are inactive results; ? = inconclusive; / = not tested or not shown; [ ] = remark or other dose. The call rests on the fitted dose curve; in most records, active means well fitted curve in the direction sought with a large enough effect; inconclusive means small, poorly fitted or top-dose-only effect, or another doubt; inactive means no such curve, though single readings can be large; an effect the other way counts as inactive or inconclusive. Potency means the concentration at half of the fitted maximal effect.

SMILES	SMN2 splice enh	NPC1 promoter act	ELG1 genotoxic	Rab9 prom act	ELG1 DNA repair	FLuc counter
Fc1cccc(Cn2ccc(-c3ccc4c(c3)OCO4)n2)c1	?	28%	15%	26%	?	21µM*
O=C(COc1ccccc1)N1CCc2ccccc21	14µM*	?	?	1.3µM*	?	5.4µM*
Cc1c(C(=O)NNC(=O)c2csc(N3CCOCC3)n2)oc2ccccc12	/	11%	2%	1%	12%	27µM*
COc1ccc(CNC(=O)CSc2nnc(NC(=O)c3ccccc3F)s2)cc1	/	3.2µM*	?	2.2µM*	?	11µM*
O=C(Nc1ccc2c(c1)OCCO2)C1CCN(C(=O)c2ccc([N+](=O)[O-])cc2)CC1	-26%	-4%	3%	0%	?	1%
Cc1ccc(C)c(NC(=O)C(=O)NCCc2csc3nc(-c4ccccc4C)nn23)c1	/	/	/	/	/	-7%
COc1ccc(N2C(=O)c3ccccc3NC23CCCC3)cc1	11µM*	4µM*	?	2.5µM*	?	?
COc1cccc(NC(=O)c2oc3ccccc3c2NC(=O)C2CC2)c1	-37%	1%	-26%	13%	13µM*	2%
COc1ccc(-c2noc(-c3ccc(Cl)cc3)n2)cc1	11µM*	2.5µM*	5.6µM*	?	?	2.1µM*
CNC(=O)/C(C#N)=C\c1cc(C)n(-c2ccc(N3CCOCC3)cc2)c1C	/	2%	9%	4%	?	-2%
CCOC(=O)c1[nH]c2ccccc2c1NC(=O)c1cc(OC)cc(OC)c1	-7%	/	/	/	/	3%
Cc1ccc(NC(=O)C2CCN(C(=O)c3cnn(-c4ccccc4)c3-n3cccc3)CC2)cc1C	-46%	/	/	/	/	?
Cc1cc(C)nc(N/N=C/c2ccc3c(c2)OCCO3)n1	22%	14%	11%	?	?	19µM*
O=C(NCCOCCn1c(=O)oc2ccccc21)Nc1ccc(F)cc1F	-2%	/	/	/	/	-1%
CCCCOc1ccc(N=Cc2ccc[nH]2)cc1	/	1%	5%	16%	?	3.8µM*
CCc1ccccc1-n1c(SCC(=O)Nc2ccc3c(c2)OCCO3)nc2[nH]ncc2c1=O	-16%	0%	?	5%	?	17µM*
Cc1c(C(=O)Nc2ccccc2Br)oc2ccc(S(=O)(=O)N3CCOCC3)cc12	/	/	/	/	/	-5%
COc1ccccc1N1CCN(C(=O)c2ccc(COc3cccc4c3OC(C)(C)C4)cc2)CC1	/	-4%	0%	-1%	?	1%
OCCN(CCO)c1nc(N2CCCCC2)c2nc(N(CCO)CCO)nc(N3CCCCC3)c2n1	-43%	6%[46.1 µM]	-8%	-9%[46.1 µM]	0.46µM*	0%
c1ccc2c(-c3csc(-c4ccncc4)n3)c[nH]c2c1	13µM*	1%	?	?	?	7.6µM*
Cc1cc(C)c(OCC(=O)Nc2ccc3c(c2)OCO3)cc1C	/	21%	?	28%	?	-16%
CCCS(=O)(=O)N1CCCC(c2nc(-c3ccc(OC)cc3)no2)C1 (stereo not given)	-26%	-2%	1%	-3%	?	?
O=C(Nc1ccccc1C(F)(F)F)c1cc2ccccc2o1	/	2.5µM*	10µM*	2.2µM*	?	3.4µM*
CN(C)C=NC(=O)c1cc(C(=O)c2ccc(C(C)(C)C)cc2)c[nH]1	3.2µM*	1.1µM*	2.9µM*	1.1µM*	?	9.5µM*
O=C(c1cccc(Br)c1)c1cn(-c2ccccc2)nc1C(=O)c1ccccc1	-16%	-11%	-1%	1%	?	-1%
SMILES	SMN2 splice enh	NPC1 promoter act	ELG1 genotoxic	Rab9 prom act	ELG1 DNA repair	FLuc counter
Cc1sc2ncnc(N/N=C/c3ccccc3O)c2c1C	-81%	6%	?	-12%	?	21µM*
Cc1cc(NC(=O)c2nn(C)c(C)c2[N+](=O)[O-])no1	-21%	-5%	2%	0%	2%	5%
Cc1ccc(NCC(=O)N/N=C/c2cc3ccccc3nc2Cl)cc1	-6%	-2%	5%	-4%	4%	15µM*
CCC1CCCCN1C(=O)CSc1nc2c([nH]c3ccccc32)c(=O)n1C (stereo not given)	-20%	0%	-9%	-2%	23µM*	2%
COc1cc(C(=O)Oc2ccccc2/C=N/NC(=O)c2ccc(C)cc2)cc(OC)c1OC	-65%	?	17%	?	?	6µM*
O=C1NC(=Nc2ccccc2)S/C1=C\c1cccs1	/	3.2µM*	?	3.2µM*	?	12µM*
CCOc1ccc(Cc2n[nH]c(=S)n2N)cc1	?	1%	-2%	2%	-14%	7%
O=C(CSc1nnc(NC2CCCCC2)s1)Nc1ccc2c(c1)C(=O)c1ccccc1C2=O	11µM*	3.5µM*	6%	2.8µM*	?	?
CCC(Oc1ccccc1)C(=O)Nc1cc(-c2ccccc2OC)nn1-c1ccccc1 (stereo not given)	/	/	/	/	/	1%
O=[N+]([O-])c1cccc(/C=C/c2ccccn2)c1	/	?	8%	?	?	13µM*
Cc1ccc(C(=O)NCC(c2ccco2)S(=O)(=O)c2cccs2)cc1C (stereo not given)	/	/	/	/	/	-12%
CCc1nn(CC(=O)NCCc2ccc(Cl)cc2)c(=O)c2cc3c(OC)cccc3n12	-2%	/	/	/	/	-5%
C=CCc1c(C)nc2ccc(C(=O)OCC)cc2c1Cl	/	0%	2%	12%	?	21µM*
O=C(OCc1cccc(F)c1)c1ccc2c(c1)-c1ccccc1C2=O	-3%	20%	11%	14%	?	-16%
CCN(CC(=O)Nc1ccc(NC(C)=O)cc1)C(=O)/C=C/c1c(C)nn(-c2ccc(F)cc2)c1C	/	3%	-9%	4%	8.2µM*	-1%
COCc1ccc(C(=O)N(C)CC2CCCN(CCc3ccc(OC)cc3)C2)o1 (stereo not given)	/	?	?	?	?	17µM*
CCOC(=O)N1CCN(C(=O)c2ccc3c(c2)N(Cc2ccccc2F)C(=O)c2ccccc2S3(=O)=O)CC1	-2%	/	/	/	/	0%
COc1cccc(-c2nc(CS(=O)(=O)CC(=O)Nc3cc(F)ccc3F)c(C)o2)c1	-48%	-6%	-8%	-5%	18µM*	2%

High-throughput results: PubChem BioAssay, National Center for Advancing Translational Sciences (NCATS)
